PubChem BioAssay AID687001 (Broad Institute, 2013)
Measured potencies and affinities stand elsewhere. Calls of active or inactive are those of the source.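 Rule for the calls: active = signal-lowering compounds whose fitted half-maximal concentration is at or below twice the top tested dose in every run; inconclusive = runs disagree, flat 30 to 70% inhibition, or poor curve fit; inactive = the rest.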

biological target: Protein S100-A4 (Homo sapiens) (UniProt P26447); test: S100A4-myosin IIA binding inhibitor potency, dose response, biochemical, fluorescence polarization, cherry-picked hits (AID 687001); conditions: FP, S100A4/TAMRA-myosin IIA peptide binding; series mostly up to 11 µM
Sequence (P26447 whole entry, looked up): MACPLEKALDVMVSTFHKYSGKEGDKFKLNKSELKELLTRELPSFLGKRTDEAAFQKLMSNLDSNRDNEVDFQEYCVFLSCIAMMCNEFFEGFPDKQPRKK

outcome, inactive:
Cc1ccc(S(=O)(=O)Nc2ccc3c(c2)C(=O)N([C@H](C)CO)C[C@@H](C)[C@@H](CN(C)S(=O)(=O)c2ccc(C)cc2)OCCCC[C@@H](C)O3)cc1, O=C(c1ccccc1)N1CC2(C1)[C@H](c1ccccc1)[C@@H](CO)N2Cc1ccccn1, CC(C(=O)NC1CCCCC1)N1C(=O)c2cccc3cccc1c23 (stereo not drawn), ON(CCc1ccncc1)Cc1ccccc1, CCNC(=O)[C@@H]1[C@@H](CO)[C@@H]2Cn3c(ccc(-c4ccccc4)c3=O)[C@@H]2N1CC, OCCC1CN(Cc2ccc3c(c2)CCO3)CCN1Cc1ccc(F)cc1 (stereo not drawn), CCOC(=O)C1=C(c2ccccc2)NC(=O)NC1c1cc(OC)c(OC)c(OC)c1 (stereo not drawn), C[C@@H]1CCCCO[C@@H](CN(C)S(=O)(=O)c2cn(C)cn2)[C@@H](C)CN([C@H](C)CO)C(=O)c2cc(NS(=O)(=O)c3ccc(Cl)cc3)ccc2O1, Cn1cnc(CCNC(=O)C[C@H]2CC[C@H]3[C@@H](COC[C@@H](O)CN3C(=O)C3CC3)O2)c1, CCOC(=O)[C@@H]1[C@H]2COc3cc(OC)ccc3[C@@H]2N2C(=O)N(c3cccc(C)c3)C(=O)[C@]12C, CC(C)NC(=O)Nc1ccc2c(c1)C(=O)N([C@H](C)CO)C[C@@H](C)[C@H](CN(C)S(=O)(=O)c1ccccc1)OCCCC[C@@H](C)O2, COc1ccc(-c2ccc3c(c2)O[C@H](CN(C)Cc2cccnc2)[C@@H](C)CN([C@H](C)CO)S3(=O)=O)cc1, CC(=O)Nc1ccccc1-c1nc2cc(C#N)c(C#N)cc2[nH]c1=O, CCCCCN(C(=O)CCC(=O)OCC(=O)Nc1cccc(SC)c1)c1c(N)n(CCCC)c(=O)[nH]c1=O, CCC(Sc1nc2ccncc2[nH]1)C(=O)Nc1ccc(C)c(Cl)c1 (stereo not drawn), Cc1ccc(NC(=O)CSc2ccc(-c3cccnc3)nn2)cc1, CN1CCN(C(CNC(=O)C(=O)Nc2ccc3c(c2)OCO3)c2ccc(F)cc2)CC1 (stereo not drawn), CCOc1cc(/C=C2\CCCc3c2nc2ccccc2c3C(=O)O)ccc1OC, COc1ccc(-c2cnc(SCCNC(=O)c3ccc4c(c3)OCO4)[nH]2)cc1, C[C@@H]1CN([C@H](C)CO)C(=O)c2cc(N(C)C)ccc2O[C@@H](C)CCCCO[C@@H]1CN(C)C(=O)NC1CCCCC1, C#CCOCCOCCOCCNc1nc(N2CCN(C(=O)[C@H]([C@@H](C)CC)n3cc(CCCCN)nn3)CC2)nc(N2CCN(C(=O)[C@H](C)n3cc(CCC(=O)O)nn3)CC2)n1, CC(=O)N1CC(C)Oc2ccc(S(=O)(=O)NC(CC(=O)O)c3ccccc3)cc21 (stereo not drawn), Cc1cc(C(=O)N/N=C/c2ccccn2)c2ccccc2n1, C[C@@H]1CN([C@H](C)CO)C(=O)Cc2cc(NC(=O)Nc3ccc(C(F)(F)F)cc3)ccc2O[C@H]1CN(C)Cc1ccc2c(c1)OCO2, CN1c2ccc(-c3ccccc3)cc2[C@@H]2[C@@H](CCN2C(=O)c2cccc(F)c2)[C@@H]1CO, C=CCSc1n[nH]c(-c2cccs2)n1, CO[C@H]1CN(C)C(=O)c2ccc(NC(=O)NC(C)C)cc2OC[C@@H](C)N(C(=O)NC(C)C)C[C@H]1C, CN1c2ccc(-c3cccc(F)c3)cc2[C@H]2[C@H](CCN2C(=O)c2ccccc2F)[C@H]1CO, C[C@H]1CCCCO[C@H](CN(C)C(=O)Nc2ccc(C(F)(F)F)cc2)[C@@H](C)CN([C@@H](C)CO)C(=O)c2cc(NS(=O)(=O)c3ccccc3)ccc2O1, O=C(CSc1nnc(NC(=O)C2CC2)s1)NCc1ccccc1Cl, CC(C)c1ccc(/C=C(\NC(=O)c2ccccc2)C(=O)NCCCn2ccnc2)cc1, C[C@H]1CN([C@@H](C)CO)C(=O)c2cc(C#CC3CCCCC3)cnc2O[C@H]1CN(C)Cc1cncnc1, Cc1ccc(CNC(=O)Cn2cnc(C(=O)Nc3ccc(C)c(C)c3)n2)o1, CCN(CC(=O)Nc1c(F)cccc1F)C(=O)CNC(=O)c1cccs1, Cc1cc(-c2nc(C)c(-c3nnc(SCC(=O)Nc4ccc(Cl)cc4)n3C)s2)no1, CC(C)=CC(=O)O[C@@H]1Cc2cc3ccc(=O)oc3cc2OC1(C)C, COc1ccc(N(CC(=O)NC2CCCCC2)C(=O)CNC(=O)c2cccs2)cc1OC, O=C(c1ccc(N2C(=O)CCC2=O)cc1)N1CCCSC1=Nc1ccccc1
